Bioassay records (PubChem BioAssay)
D1 agonist: activates the human D1 dopamine receptor | P21728 | HEK293 T-REx D1 cells, calcium flux, agonist mode | activation, % at 2 µM | 360,000 tested, 1% active; in the data active means activation above about 30%
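Tetracycline-induced HEK293 TREx D1 cells, force-coupled to calcium signalling, were dye-loaded with a no-wash calcium kit. Compound was pin-added after a 10 s baseline. Fluorescence was read kinetically at 1 cycle/s for 180 s, with calcium rises flagged as agonism.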
D1 potentiator: human D1 dopamine receptor positive modulation. P21728. HEK293 TREx D1 cells, calcium flux, dopamine EC20 potentiation. potentiation, % at 10 µM. 360,000 tested, 0.036% active. AID 504651; in the data active means potentiation above about 30%
DRD3 antagonist: antagonists of human D3 dopamine receptor; 360,000 tested, 2.5% active; D3R cells, DiscoveRx beta-arrestin luminescence, antagonist mode; hits give low values; P35462; max response, negative = inhibition, %; in the data active means max response below about -50%; inconclusive means no clear call, values can overlap the other calls
Target sequence (P35462 whole entry, looked up): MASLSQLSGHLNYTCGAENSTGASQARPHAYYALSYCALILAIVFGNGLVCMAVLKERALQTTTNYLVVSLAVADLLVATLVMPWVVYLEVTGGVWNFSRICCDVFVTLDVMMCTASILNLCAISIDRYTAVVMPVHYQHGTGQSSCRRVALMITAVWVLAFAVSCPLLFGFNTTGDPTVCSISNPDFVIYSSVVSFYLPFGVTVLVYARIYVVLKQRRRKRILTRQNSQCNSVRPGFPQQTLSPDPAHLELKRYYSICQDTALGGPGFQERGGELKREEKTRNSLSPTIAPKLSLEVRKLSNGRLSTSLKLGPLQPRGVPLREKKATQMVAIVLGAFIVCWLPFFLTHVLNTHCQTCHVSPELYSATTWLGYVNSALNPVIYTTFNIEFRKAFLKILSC
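Cells plated overnight at 1500 cells/well, then exposed to library compounds with dopamine controls for 90 minutes at 37 degrees C. DiscoveRx reagent added for 30–60 minutes at room temperature; luminescence read, quantitative HTS format.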
D3 ag: D3 dopamine receptor (human) agonism. P35462. max activation, %. 410,000 tested, 0.58% active. AID 652048. D3R DiscoveRx beta-arrestin cells, luminescence, 90 min; in the data active means max activation above about 30%
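Agonist mode: compounds and dopamine controls were applied to plated cells for 90 min at 37 degrees C after an overnight attachment at 1500 cells/well. Luminescent read-out followed 30 - 60 minutes at room temperature with DiscoveRx detection reagent.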
D1 antag: human D1 dopamine receptor antagonism | AID 504652 | P21728 | HEK293 TREx D1 cells, calcium flux, dopamine EC80; hits give low values | activity change, negative = inhibition, % at 10 µM | 360,000 tested, 3.2% active; in the data active means activity change below about -30%
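Inducible Hek293 Trex D1 cells (tetracycline, overnight, 30 C). Calcium dye 30–90 min RT. Antagonist mode: EC80 dopamine added after 180 s compound read.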
Hits are given with their value; 0 = inactive; ? = inconclusive; - = not tested or not shown; ! = not active in a repeat. Shown are actives, neighbours in structure and some others; about 6% of the full set was active somewhere.

SMILES | D1 agonist | D1 potentiator | DRD3 antagonist | D3 ag | D1 antag
O=C(Cc1cccs1)N1CCN=C1SCc1ccccc1Cl | 0 | 0 | 0 | 0 | 0
Cc1nc2ccc([N+](=O)[O-])cc2c(=O)n1Cc1ccc(Cl)cc1 | 0 | 0 | 0 | 0 | 0
Cc1ccc(Cc2c(-c3ccco3)nc3c(C)cc(Br)cn23)cc1 | - | - | ? | 0 | -
COc1ccc(OCCn2nnc3sc4c(c3c2=O)CCC(C(C)(C)C)C4)cc1 (centres undefined) | 0 | 0 | - | 0 | 0
COc1cc(-c2nc(-c3cccc(C)c3)no2)cc(OC)c1OC | 0 | 0 | 0 | 58 | 0
O=C(Cc1cccc(C(F)(F)F)c1)NCC(=O)Nc1cc(Cl)ccc1Cl | 0 | 32 | 0 | 0 | 0
COC(=O)c1ccc(CSc2nc3c(cnn3-c3ccc(F)cc3)c(=O)[nH]2)o1 | 0 | 0 | 0 | 32 | 0
O=C(O)CCC(=O)Nc1nnc(C(F)(F)F)s1 | 0 | 0 | 0 | 0 | 0
CCCC(=O)Nc1ccc(S(=O)(=O)N2CCc3ccccc32)cc1 | - | - | 0 | 0 | -
CCOC(=O)CSc1nc2ccccc2n2cnnc12 | 0 | 0 | -51 | 0 | 0
COCc1cccc(-c2csc(C(C)(NC(C)=O)c3ccccc3)n2)c1 (centres undefined) | - | - | 0 | 0 | -
O=C(NCc1ccccn1)Nc1cccc(Cl)c1Cl | 0 | 0 | 0 | 0 | 0
O=C(O)c1cc(N/N=C/c2c(O)ccc3ccccc23)ccc1Cl | 0 | 0 | 0 | 0 | 0
Fc1ccc(NCc2ccccc2-c2nnc(-c3ccccc3Cl)o2)cc1Cl | 0 | 0 | - | 0 | 0
CCOc1ccc(-n2c(O)cc(=O)[nH]c2=O)cc1 | 0 | 0 | 0 | 0 | 0
O=C(c1ccc(NS(=O)(=O)c2ccccc2)cc1)N1CCN(Cc2ccc3c(c2)OCO3)CC1 | 0 | 0 | 0 | 0 | 0
CC(/C=C/C(=O)c1ccc(C)cc1)=C\c1ccccc1 | 0 | 0 | -61 | 0 | 0
Cc1cccc(CNC(=O)c2cnc3c(-c4cccc(C)c4)c(C)nn3c2C)c1 | 0 | 0 | - | 0 | -33
Cc1cc(C)c2c(N)c(-c3nc4ccccc4[nH]3)sc2n1 | 0 | 0 | 0 | 0 | 0
Cc1c(NS(C)(=O)=O)c(=O)n(-c2ccccc2)n1C | 0 | 0 | ? | 0 | 0
O=c1c2c3c(sc2n(CCN2CCCCC2)c(=O)n1Cc1ccco1)CCCCC3 | 0 | 0 | -93 | 0 | 0
O=C(C1CC1)N1CCc2cc(S(=O)(=O)N(CCO)Cc3ccccc3)ccc21 | 0 | 0 | 0 | 0 | -39.5
CCOCCSc1c(C)cnc2c1c(=O)n(C)c(=O)n2C | 0 | 0 | - | 0 | -
COc1ccc(NC(=O)c2cc(-c3cc(F)ccc3OC)n[nH]2)c(C)c1 | - | - | -51 | 0 | -
COc1ccc(S(=O)(=O)NCC2CCCN(Cc3ccccc3Cl)C2)cc1 (centres undefined) | 0 | 0 | -52 | 0 | 0
SMILES | D1 agonist | D1 potentiator | DRD3 antagonist | D3 ag | D1 antag
CCCOC(=O)c1c(-c2ccc(OC)cc2)oc2ccc(-c3ccc(OC)nc3)cc12 | 0 | 0 | 0 | 0 | 0
Cc1csc(NC(=O)c2cccnc2)n1 | 0 | 0 | 0 | 0 | -36
CN(CC(=O)Nc1ccc(C#N)cc1)Cc1ccc(Cl)c(Cl)c1 | 0 | 0 | 0 | 0 | 0
Cc1cccc2cc(CN(Cc3ccco3)C(=O)c3ccncc3)c(=O)[nH]c12 | 0 | 0 | ? | 0 | -70
COc1ccc(N2CCN(c3ccc(N4C(=O)CC(C)C4=O)cc3[N+](=O)[O-])CC2)cc1 (centres undefined) | 0 | 0 | 0 | 0 | 0
Cc1cc(NC(=O)CCN2CCC(C(N)=O)CC2)ccc1Br | 0 | 0 | 0 | 0 | 0
CCCN(CCC)c1ncnc2c1cnn2-c1ccc(OC)cc1 | 0 | 0 | 0 | 33.7 | 0
COc1ccc(C2/C=C\CN(C(=O)C3CCCC3)CC(=O)N2Cc2ccc(F)cc2)cc1 (centres undefined) | 0 | 0 | 0 | 0 | -34
COc1ccc(-c2nn(-c3ccccc3)cc2/C=N/O)cc1OC | 0 | 0 | 0 | 0 | 0
Cn1c(=O)n(C)c2cc(N3CCCCC3)c(NC(=O)c3ccc(C(C)(C)C)cc3)cc21 | 0 | 0 | - | 0 | 0
O=C1/C(=C/c2ccncc2)SC(=S)N1C1CCS(=O)(=O)C1 (centres undefined) | 0 | 0 | 0 | 0 | 0
CCCC(=O)Nc1ccc(Cl)c(NC(=S)NC(=O)C(C)C)c1 | 0 | 0 | 0 | 0 | -37
O=C1N[C@H](Cc2ccccc2)COC(=O)[C@@H](Cc2ccc(F)cc2)C/C=C\C[C@H]1CC(=O)N(CCO)Cc1ccccc1 | - | - | 0 | 0 | -
O=C(Cc1cccs1)Nc1ccc(Cl)c(S(=O)(=O)N2CCOCC2)c1 | 0 | 0 | 0 | 0 | -33
O=c1oc2c(CN3CCCC3)c(O)ccc2cc1-c1ccccc1 | 0 | 0 | - | 0 | 0
O=C(c1ccc(Br)s1)N1CCN(Cc2ccc3c(c2)OCO3)CC1 | 0 | 0 | -95 | 0 | -35
COc1ccccc1N1CCN(Cc2cc3c(cc2Br)OCCO3)CC1 | 0 | 0 | -75.7 | 0 | 0
CCc1oc2ccccc2c1C(=O)c1cc(I)c(O)c(I)c1 | - | - | - | 0 | -
Fc1ccccc1C1c2cccn2CCN1C(=S)Nc1cccc(Br)c1 (centres undefined) | 0 | 0 | 0 | 0 | 0
CCc1cccc(OCCN2CCCC2)c1 | 0 | 0 | -60 | 0 | 0
OC(COC1CCCCC1)CN1CCN(c2ccccc2)CC1 (centres undefined) | 0 | 0 | -60.7 | 0 | 0
COc1ccccc1CNC(=O)N1CCN(S(=O)(=O)c2ccccc2)CC1 | 0 | 0 | 0 | 30 | 0
CCOC(=O)Cn1c(=O)n(C2CCCCC2)c2nc(-c3ccc(OCC)cc3)nc(C(N)=O)c21 | 0 | 0 | - | 0 | 0
Cc1cc(C)c(OCC(=O)Nc2cccc(NC(=O)c3ccco3)c2)c(Br)c1 | 0 | 0 | 0 | 34 | 0
O=[N+]([O-])c1ccc(S(=O)(=O)Nc2ccncc2)cc1 | 0 | 0 | 0 | 0 | 0
SMILES | D1 agonist | D1 potentiator | DRD3 antagonist | D3 ag | D1 antag
C=CCN1CCc2c(cc(O)c(O)c2Br)[C@@H](c2ccccc2)C1 | - | - | 0 | 83 | -
COc1ccc(OCc2nc3ccccc3[nH]2)cc1 | 0 | 0 | 0 | 0 | 0
Cc1nn(C(CC(=O)O)C(=O)O)c(C)c1Br (centres undefined) | 0 | 0 | 0 | 42 | 0
CCc1ccc(S(=O)(=O)c2nnn3c2nc(Nc2ccc(C)c(Cl)c2)c2sccc23)cc1 | 0 | 0 | - | 0 | 0
Nc1nc2ccccc2cc1-c1cccs1 | 0 | 0 | 0 | 0 | -60.3
Cc1ccc(Nc2cc(C)c3c(O)cccc3n2)cc1C | 35.2 | 0 | 0 | 0 | -48.6
Cc1cc(F)ccc1-c1cc(C(=O)Nc2ccc(F)cc2)[nH]n1 | - | - | -58 | 0 | -
Cc1ccc(C(=O)N2CCN(CCNC(=O)C(=O)NCc3ccc(Cl)cc3)CC2)cc1 | 0 | 0 | -78 | 0 | 0
Cc1ccccc1NC(=O)NC1(C(=O)NCC2CCCO2)CCCCC1 (centres undefined) | 0 | 0 | 0 | 0 | 0
O=S(=O)(Cc1ccc(Cl)cc1)N1CCN(Cc2ccc3c(c2)OCO3)CC1 | 0 | 0 | 0 | 0 | 0
